Data on five compounds can be found in PubChem BioAssay (EPA / NIEHS).

Each structure is given as a SMILES string. Records with an inconclusive call do not appear. Activity calls are given as the source filed them. The calls were made as follows, unless noted: active = hit-call score of the fitted dose curve at least 0.9, where 1 is the maximum; inactive = score below 0.9.

Test [1] concerns the target Paired box protein Pax-6 (Homo sapiens) (UniProt P26367). In words: ATG_Pax6_CIS: Attagene CIS-FACTORIAL HepG2 Assay for human Paired Box 6 (PAX6) (AID 2282956). The note with it: HepG2 CIS-FACTORIAL PAX6 reporter transcription, RNA readout; actives raise or lower the signal. In short, it runs like this: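 HepG2 cells transiently transfected with cis-promoter-driven multiplexed reporter units sensing endogenous transcription factor activity; 24 h chemical exposure. Reporter mRNA quantified by RT-PCR, 6-FAM labelling, HpaI digestion and capillary electrophoresis; bidirectional fit versus DMSO baseline.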

Test [2] can be described thus: ATG_PXRE_CIS: Attagene CIS-FACTORIAL HepG2 Assay for human Pregnane X Receptor Element (PXRE) (AID 2282957). Conditions: HepG2 Attagene CIS-FACTORIAL PXRE reporter, mRNA; actives raise or lower the signal. In short, it runs like this: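 Cis-element reporter mRNA in human hepatoma HepG2 cells is measured 24 h post-dosing by RT-PCR, primer-extension labeling and capillary electrophoresis; gain or loss of signal is fitted relative to DMSO.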

Test [3] can be described thus: ATG_PPRE_CIS: Attagene CIS-FACTORIAL HepG2 Assay for human Peroxisome Proliferator-activated Response Element (PPRE) (AID 2282958). The note with it: HepG2 PPRE cis-element reporter, Attagene transcription factor profiling; actives raise or lower the signal. In short, it runs like this: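 Read-out: fluorescent reporter mRNA fragments resolved by capillary electrophoresis after RT-PCR. HepG2 cells carried transiently transfected PPRE-driven cis reporter constructs and were dosed for 24 h; gain or loss of signal fitted relative to DMSO.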

The nature of test [4]: ATG_RORE_CIS: Attagene CIS-FACTORIAL HepG2 Assay for human RAR-related Orphan Receptor Element (RORE) (AID 2282959). Conditions: HepG2 Attagene cis-factorial RORE reporter, mRNA; actives raise or lower the signal. In short, it runs like this:
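Readout: fluorescent reporter mRNA by RT-PCR plus capillary electrophoresis, 24 h after dosing transfected HepG2 cells. Endogenous transcription factor activity on a cis promoter element is measured. Gain or loss of signal fitted against DMSO.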

Test [5] in a line: ATG_Sox_CIS: Attagene CIS-FACTORIAL HepG2 Assay for human SRY-box transcription factor (SOX) (AID 2282960). Conditions: HepG2 Attagene cis-factorial SOX reporter, mRNA; actives raise or lower the signal. In short, it runs like this: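 Read-out: fluorescent RT-PCR products of SOX1-linked reporter transcripts resolved by capillary electrophoresis, fitted bidirectionally against DMSO. Transiently transfected HepG2 cells, 24 h after chemical exposure, endogenous transcription factor activity.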

For test [6], the target named is Transcription factor Sp1 (Homo sapiens) (UniProt P08047). In words: ATG_Sp1_CIS: Attagene CIS-FACTORIAL HepG2 Assay for human Specificity Protein 1 (Sp1) (AID 2282961). Conditions: HepG2 Sp1 cis-reporter transcription, actives raise or lower the signal. In short, it runs like this: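 Read-out: fluorescence of 6-FAM-labeled, HpaI-digested RT-PCR products separated by capillary electrophoresis. HepG2 cells carried transfected cis-element reporter units and were exposed to chemicals for 24 h; gain or loss of signal fitted relative to DMSO.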

Test [7] in a line: ATG_SREBP_CIS: Attagene CIS-FACTORIAL HepG2 Assay for human Sterol Regulatory Element Binding (SREBP) (AID 2282962). The note with it: HepG2 Attagene cis-factorial SREBP reporter, mRNA; actives raise or lower the signal. In short, it runs like this: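 HepG2 cells transiently transfected with multiplexed cis-promoter reporter units sensing endogenous transcription factors; reporter mRNA measured 24 h after dosing by RT-PCR, 6-FAM labeling, HpaI digestion and capillary electrophoresis. Bidirectional fit versus DMSO.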

The target of test [8] is Signal transducer and activator of transcription 3 (Homo sapiens) (UniProt P40763). Put plainly: ATG_STAT3_CIS: Attagene CIS-FACTORIAL HepG2 Assay for human Signal Transducer and Activator of Transcription 3 (STAT3) (AID 2282963). Conditions: HepG2, Attagene cis-factorial STAT3 reporter transcription; actives raise or lower the signal. In short, it runs like this:
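Endogenous STAT3-responsive cis-element activity was read in transiently transfected HepG2 cells after 24 h treatment. Reporter transcripts were quantified via RT-PCR and capillary electrophoresis, with DMSO as negative control and bidirectional curve fitting.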

A short description of test [9]: ATG_TA_CIS: Attagene CIS-FACTORIAL HepG2 Assay for human TA Basal Promoter (AID 2282964). The note with it: HepG2 Attagene CIS-factorial TA basal promoter reporter; actives raise or lower the signal. In short, it runs like this:
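HepG2 cells transiently transfected with multiple reporter units under cis promoter elements, reporting endogenous transcription factor activity; this endpoint tracks the TA basal promoter as background control. Reporter mRNA after 24 h dosing measured by RT-PCR/capillary electrophoresis; bidirectional fits versus DMSO.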

Test [10] can be described thus: ATG_TAL_CIS: Attagene CIS-FACTORIAL HepG2 Assay for human TAL Basal Promoter (AID 2282966).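 Also: background control endpoint measuring basal TAL promoter reporter mRNA not a specific factor.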 Conditions: HepG2 Attagene cis-factorial TAL promoter reporter; actives raise or lower the signal. In short, it runs like this: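 In this cell-based multiplex, HepG2 liver cells bearing cis-promoter reporter constructs are dosed for 24 hours. Total RNA is reverse-transcribed and amplified, labelled fragments are sized by capillary electrophoresis, and signal changes are fitted bidirectionally versus DMSO.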

Test [11] in a line: ATG_TGFb_CIS: Attagene CIS-FACTORIAL HepG2 Assay for human Transforming Growth Factor (TGF) (AID 2282967). Conditions: HepG2 Attagene CIS TGFb reporter, mRNA transcription; actives raise or lower the signal. In short, it runs like this:
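HepG2 cells transiently transfected with cis-promoter-driven multiple reporter units measure endogenous TF activity; reporter mRNA quantified at 24 h by RT-PCR, FAM labeling, HpaI digestion and capillary electrophoresis. Bidirectional fit vs DMSO.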

The target of test [12] is Estrogen receptor (Homo sapiens) (UniProt P03372). Put plainly: ATG_ERa_TRANS: Attagene TRANS-FACTORIAL HepG2 Assay for human Estrogen Receptor alpha (ERa) (AID 2282970; active = hit-call score of the fitted dose curve at least 0.9, where 1 is the maximum). Conditions: HepG2 Attagene TRANS ERa GAL4 reporter, mRNA. In short, it runs like this:
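After 24 h of compound treatment, RNA from HepG2 cells bearing transfected GAL4-UAS reporter constructs is converted to cDNA, amplified and fluorescently labelled. Capillary electrophoresis resolves the ERa-linked reporter; DMSO serves as negative control.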

For test [13], the target named is X-box-binding protein 1 (Homo sapiens) (UniProt P17861). Put plainly: ATG_Xbp1_CIS: Attagene CIS-FACTORIAL HepG2 Assay for human X-box Binding Protein 1 (XBP1) (AID 2282972). The note with it: HepG2 XBP1 cis-element reporter, Attagene multiplex; actives raise or lower the signal. In short, it runs like this:
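HepG2 cells transiently transfected with multiple cis-element reporter units report endogenous TF activity; 24 h exposure, then reporter mRNA measured by RT-PCR, 6-FAM labelling, HpaI digestion and capillary electrophoresis. Bidirectional fitting versus DMSO.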

The nature of test [14]: ATG_M_19_TRANS: Attagene TRANS-FACTORIAL HepG2 Assay for M19 Transcription Factor (Internal Marker) (AID 2282974; active = hit-call score of the fitted dose curve at least 0.9, where 1 is the maximum). The note with it: HepG2 Attagene TRANS-FACTORIAL M19 internal marker reporter. In short, it runs like this:
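24 h chemical exposure of transiently transfected HepG2 (MRTU library). RNA → oligo(dT) RT → PCR → 6-FAM labelling → HpaI cut → CE fluorescence. Positive-direction fit vs DMSO baseline; background internal-marker readout.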

Test [15] can be described thus: ATG_TCF_b_cat_CIS: Attagene CIS-FACTORIAL HepG2 Assay for human T-Cell-Factor with beta-catenin (TCF/b-cat) (AID 2282965). Conditions: HepG2 TCF/beta-catenin cis-reporter transcription, actives raise or lower the signal. In short, it runs like this: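 Endogenous transcription factor activity is captured through cis-promoter reporter constructs transiently introduced into human HepG2 liver cells. Induced reporter mRNA is measured after 24 h and fitted bidirectionally relative to DMSO.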

Test [16] in a line: ATG_VDRE_CIS: Attagene CIS-FACTORIAL HepG2 Assay for human Vitamin D Receptor Element (VDRE) (AID 2282968). Conditions: HepG2 VDRE cis-reporter transcription, actives raise or lower the signal. In short, it runs like this: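 Reporter mRNA induction, quantified by capillary electrophoresis of fluorescently labelled RT-PCR products, was read 24 h after dosing HepG2 cells carrying transiently transfected cis-regulated reporter units; gain or loss relative to DMSO.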

Test [17] concerns the target Steroid hormone receptor ERR1 (Homo sapiens) (UniProt P11474). Put plainly: ATG_ERRa_TRANS: Attagene TRANS-FACTORIAL HepG2 Assay for human Estrogen-Related Receptor alpha (ERRa) (AID 2282971; active = hit-call score of the fitted dose curve at least 0.9, where 1 is the maximum). Conditions: HepG2 Attagene TRANS reporter, ERRa transactivation. In short, it runs like this:
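Transfected HepG2, 24 h dosing, ERRa-Gal4 chimera driving GAL4-UAS reporter. Readout: reporter mRNA via RT-PCR plus capillary electrophoresis (fluorescence). Positive direction vs DMSO control.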

Test [18] deals with Estrogen-related receptor gamma (Homo sapiens) (UniProt P62508). In words: ATG_ERRg_TRANS: Attagene TRANS-FACTORIAL HepG2 Assay for human Estrogen-Related Receptor gamma (ERRg) (AID 2282977; active = hit-call score of the fitted dose curve at least 0.9, where 1 is the maximum;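 also: hits increase reporter signal over DMSO so potencies reflect activators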). Conditions: HepG2 Attagene TRANS reporter, ERRg transactivation. In short, it runs like this: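 HepG2 cells transiently transfected with multiplexed GAL4-UAS reporter units driven by chimeric NR-Gal4 proteins; 24 h exposure. Reporter mRNA quantified by RT-PCR, fluorescent labelling, HpaI digestion and capillary electrophoresis; gain of signal vs DMSO.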

For test [19], the target named is Nuclear receptor subfamily 1 group I member 3 (Homo sapiens) (UniProt Q14994). Put plainly: ATG_CAR_TRANS: Attagene TRANS-FACTORIAL HepG2 Assay for human Constitutive Androstane Receptor (CAR) (AID 2282969; active = hit-call score of the fitted dose curve at least 0.9, where 1 is the maximum;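 also: activators raise reporter mRNA above DMSO so AC50 marks induction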). The note with it: HepG2 Attagene TRANS-FACTORIAL CAR reporter. In short, it runs like this:
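Readout is reporter mRNA induction, quantified by fluorescent primer extension and capillary electrophoresis after RT-PCR. Cells were HepG2 transiently carrying chimeric NR-Gal4 constructs with GAL4-UAS reporters, treated for 24 h; activity scored upward from DMSO.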

Chain of Paired box protein Pax-6 (Homo sapiens) (P26367 whole entry, looked up): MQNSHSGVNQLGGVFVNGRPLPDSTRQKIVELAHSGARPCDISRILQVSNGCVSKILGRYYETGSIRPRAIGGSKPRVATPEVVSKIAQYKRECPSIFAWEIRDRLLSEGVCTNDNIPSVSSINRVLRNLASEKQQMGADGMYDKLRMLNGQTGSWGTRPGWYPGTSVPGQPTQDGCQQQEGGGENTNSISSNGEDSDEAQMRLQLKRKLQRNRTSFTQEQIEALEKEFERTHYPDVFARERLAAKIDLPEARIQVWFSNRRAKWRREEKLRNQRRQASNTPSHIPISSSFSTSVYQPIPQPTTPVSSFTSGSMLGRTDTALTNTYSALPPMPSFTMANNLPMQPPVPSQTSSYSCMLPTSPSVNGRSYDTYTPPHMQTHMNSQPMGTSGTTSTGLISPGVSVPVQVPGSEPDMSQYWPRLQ
Chain of Estrogen receptor (Homo sapiens) (P03372 whole entry, looked up, the tested form may be a part): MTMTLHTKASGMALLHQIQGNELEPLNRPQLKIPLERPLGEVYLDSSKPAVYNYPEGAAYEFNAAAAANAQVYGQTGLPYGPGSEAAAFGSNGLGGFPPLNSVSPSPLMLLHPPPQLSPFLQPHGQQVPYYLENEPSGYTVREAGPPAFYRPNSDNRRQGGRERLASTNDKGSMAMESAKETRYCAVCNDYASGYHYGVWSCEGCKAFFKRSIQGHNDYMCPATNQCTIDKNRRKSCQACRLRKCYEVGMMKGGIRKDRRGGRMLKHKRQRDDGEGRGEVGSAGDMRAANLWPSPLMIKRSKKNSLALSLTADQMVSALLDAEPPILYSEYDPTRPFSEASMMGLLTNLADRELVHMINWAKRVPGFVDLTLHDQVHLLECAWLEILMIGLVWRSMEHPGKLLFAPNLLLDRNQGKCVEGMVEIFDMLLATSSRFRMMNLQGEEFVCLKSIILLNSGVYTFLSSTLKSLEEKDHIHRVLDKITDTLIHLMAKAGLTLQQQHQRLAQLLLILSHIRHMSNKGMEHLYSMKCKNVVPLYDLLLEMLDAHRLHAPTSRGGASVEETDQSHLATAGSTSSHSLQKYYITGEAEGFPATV
Chain of Transcription factor Sp1 (Homo sapiens) (P08047 whole entry, looked up): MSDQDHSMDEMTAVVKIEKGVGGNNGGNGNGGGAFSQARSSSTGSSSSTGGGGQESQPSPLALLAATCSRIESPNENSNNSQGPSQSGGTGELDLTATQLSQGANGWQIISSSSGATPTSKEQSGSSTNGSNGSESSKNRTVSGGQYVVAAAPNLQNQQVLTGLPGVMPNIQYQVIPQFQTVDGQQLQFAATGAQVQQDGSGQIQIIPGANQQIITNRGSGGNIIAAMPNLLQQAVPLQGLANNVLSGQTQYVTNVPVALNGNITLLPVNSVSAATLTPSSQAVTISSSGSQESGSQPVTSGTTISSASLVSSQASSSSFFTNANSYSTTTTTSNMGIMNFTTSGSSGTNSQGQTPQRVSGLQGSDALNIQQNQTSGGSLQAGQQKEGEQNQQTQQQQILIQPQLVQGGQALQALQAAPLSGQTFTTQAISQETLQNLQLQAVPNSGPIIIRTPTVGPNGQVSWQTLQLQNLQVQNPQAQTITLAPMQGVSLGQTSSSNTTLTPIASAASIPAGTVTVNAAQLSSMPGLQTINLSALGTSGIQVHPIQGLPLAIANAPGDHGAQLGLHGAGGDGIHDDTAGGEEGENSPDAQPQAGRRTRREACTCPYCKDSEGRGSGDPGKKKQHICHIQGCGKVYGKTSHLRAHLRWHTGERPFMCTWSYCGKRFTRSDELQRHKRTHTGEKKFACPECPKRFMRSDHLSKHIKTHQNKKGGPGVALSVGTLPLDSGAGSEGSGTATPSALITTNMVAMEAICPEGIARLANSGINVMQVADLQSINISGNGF
Chain of X-box-binding protein 1 (Homo sapiens) (P17861 whole entry, looked up): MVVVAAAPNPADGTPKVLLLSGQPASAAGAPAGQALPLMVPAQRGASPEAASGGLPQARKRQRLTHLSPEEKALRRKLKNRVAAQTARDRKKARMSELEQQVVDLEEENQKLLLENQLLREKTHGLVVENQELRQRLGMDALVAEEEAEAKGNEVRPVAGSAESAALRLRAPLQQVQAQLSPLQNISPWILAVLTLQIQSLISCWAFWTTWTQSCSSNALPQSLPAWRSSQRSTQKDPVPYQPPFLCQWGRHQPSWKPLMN
Chain of Signal transducer and activator of transcription 3 (Homo sapiens) (P40763 whole entry, looked up): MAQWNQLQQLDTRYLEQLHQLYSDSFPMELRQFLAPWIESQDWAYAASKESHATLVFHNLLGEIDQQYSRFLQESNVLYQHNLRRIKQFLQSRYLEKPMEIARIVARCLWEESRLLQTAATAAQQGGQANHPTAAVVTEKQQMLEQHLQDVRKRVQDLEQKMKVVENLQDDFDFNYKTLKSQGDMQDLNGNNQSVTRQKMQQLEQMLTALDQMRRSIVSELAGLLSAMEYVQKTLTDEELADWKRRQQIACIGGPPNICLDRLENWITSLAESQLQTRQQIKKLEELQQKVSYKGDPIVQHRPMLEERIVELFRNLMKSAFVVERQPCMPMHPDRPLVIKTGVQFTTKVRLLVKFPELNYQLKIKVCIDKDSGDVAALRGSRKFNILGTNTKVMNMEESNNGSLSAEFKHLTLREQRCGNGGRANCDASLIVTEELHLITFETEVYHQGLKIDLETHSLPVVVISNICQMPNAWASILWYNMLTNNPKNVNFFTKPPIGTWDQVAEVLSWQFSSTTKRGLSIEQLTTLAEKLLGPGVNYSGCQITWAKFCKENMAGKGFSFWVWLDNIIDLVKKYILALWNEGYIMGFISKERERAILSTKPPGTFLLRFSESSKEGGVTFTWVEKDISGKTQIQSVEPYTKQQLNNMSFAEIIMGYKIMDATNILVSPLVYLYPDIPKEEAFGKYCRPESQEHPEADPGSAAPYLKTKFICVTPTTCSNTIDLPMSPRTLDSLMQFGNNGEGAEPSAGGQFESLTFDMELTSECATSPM
Chain of Estrogen-related receptor gamma (Homo sapiens) (P62508 whole entry, looked up, the tested form may be a part): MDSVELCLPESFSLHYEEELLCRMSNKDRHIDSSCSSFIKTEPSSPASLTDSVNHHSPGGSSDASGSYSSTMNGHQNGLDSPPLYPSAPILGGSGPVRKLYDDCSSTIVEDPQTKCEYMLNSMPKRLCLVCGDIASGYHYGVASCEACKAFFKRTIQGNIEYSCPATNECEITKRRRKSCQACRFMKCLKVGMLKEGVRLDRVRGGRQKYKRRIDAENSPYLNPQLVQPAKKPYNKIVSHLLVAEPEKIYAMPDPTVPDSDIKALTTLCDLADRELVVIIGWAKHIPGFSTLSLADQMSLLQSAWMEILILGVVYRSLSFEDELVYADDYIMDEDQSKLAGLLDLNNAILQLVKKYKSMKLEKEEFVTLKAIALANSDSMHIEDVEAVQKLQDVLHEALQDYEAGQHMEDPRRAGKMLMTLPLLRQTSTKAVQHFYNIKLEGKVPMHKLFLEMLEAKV
Chain of Nuclear receptor subfamily 1 group I member 3 (Homo sapiens) (Q14994 whole entry, looked up, the tested form may be a part): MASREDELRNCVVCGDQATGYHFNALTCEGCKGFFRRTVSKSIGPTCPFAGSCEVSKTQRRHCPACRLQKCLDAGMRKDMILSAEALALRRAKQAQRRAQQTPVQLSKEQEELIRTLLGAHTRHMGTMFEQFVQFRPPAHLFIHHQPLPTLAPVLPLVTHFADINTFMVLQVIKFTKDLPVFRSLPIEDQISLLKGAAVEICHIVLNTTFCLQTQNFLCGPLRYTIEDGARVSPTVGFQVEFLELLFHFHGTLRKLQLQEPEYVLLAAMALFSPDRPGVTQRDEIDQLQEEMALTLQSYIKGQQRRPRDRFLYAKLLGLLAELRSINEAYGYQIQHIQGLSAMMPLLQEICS
Chain of Steroid hormone receptor ERR1 (Homo sapiens) (P11474 whole entry, looked up, the tested form may be a part): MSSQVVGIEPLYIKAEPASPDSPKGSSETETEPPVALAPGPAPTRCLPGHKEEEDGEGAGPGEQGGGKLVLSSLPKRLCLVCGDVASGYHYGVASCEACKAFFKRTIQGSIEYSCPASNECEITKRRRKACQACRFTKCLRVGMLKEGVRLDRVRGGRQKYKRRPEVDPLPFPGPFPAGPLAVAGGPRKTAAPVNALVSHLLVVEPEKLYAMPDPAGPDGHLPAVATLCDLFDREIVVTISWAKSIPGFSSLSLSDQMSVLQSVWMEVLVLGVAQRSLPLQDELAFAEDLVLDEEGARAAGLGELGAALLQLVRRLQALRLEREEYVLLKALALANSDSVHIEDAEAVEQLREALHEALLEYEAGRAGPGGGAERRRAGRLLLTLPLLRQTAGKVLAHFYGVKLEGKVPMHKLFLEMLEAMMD

Broadly, the AC50 is the concentration giving half of the maximal activity seen. On to `C=CC(=O)OCC(Br)CBr` (stereo not given), for which the AC50 is 34.5 µM (active) in [1], 121 µM (active) in test [8], 0.39 µM (active) in [11] and 100 µM (active) in [12]. For the same compound, the compound was called inactive in test [2], in test [3], in test [4], in test [5], in [6] and in test [7]. The result in [9], in [10], in test [13] and in [14] was inactive.

For the compound `Cc1ccc([N+](=O)[O-])cc1S(=O)(=O)O`, the result in [1], in test [2], in [3], in test [4], in test [7] and in [8] was inactive. The result in test [15], in test [11], in [16], in test [12], in test [13] and in test [14] was inactive. Also, the results for the AC50 in [5] and in test [6] were 180 µM (active) and 156 µM (active), respectively.

With `O=C(Nc1ccccc1)c1ccccc1O`, the result in [1], in [4], in test [5], in [6], in [7] and in [8] was inactive. Further, the compound was classed as inactive in test [10], in [11], in [17] and in [18]. Also, the AC50 in [2] is 27.4 µM (active); in [3] it was 100 µM (active); in [12], 27.2 µM (active); in test [13], 44.4 µM (active).

Consider `CCCCCCOc1cc(C)c(O)c(C)c1C`, for which the result in test [1], in test [3], in test [4], in test [5], in test [6] and in test [7] was inactive. For the same compound, the result in test [8], in [9], in test [15], in test [11], in test [19] and in test [12] was inactive. Moreover, the outcome in [13] and in test [18] was inactive. Moreover, the concentration at half-maximal activity (AC50) in test [2] is 3.01 µM (active).

For `CN(C)c1ccc(N=Nc2ccccc2C(=O)O)cc1`, the AC50 in [1] is 35.1 µM (active); in test [2], 26.3 µM (active); in test [3], 17.8 µM (active); in test [5] it was 24.9 µM (active); in test [6] it was 40.8 µM (active); in [13], 9.33 µM (active). For the same compound, the call in [4], in test [7], in test [8], in test [9], in [10] and in [11] was inactive. Further, the outcome in test [12] was inactive.
